Compound activity: PubChem, several laboratories
BCLXL inh: Bcl-xL (human) inhibition; Q07817; GST-Bcl-xL / FITC-Bim BH3 peptide fluorescence polarization; inhibition, % at 10.9 µM; 320,000 tested, 0.7% active; AID 2129;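 active = inhibition above the mean of all tested compounds plus 3 SD, cutoff set per campaign, cut at about 30% in these data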;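 also: 0% = DMSO wells and 100% = unlabeled Bim-BH3 peptide competitor; inhibitors lower millipolarization by displacing the labeled peptide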
GLD-1 RNA inh: GLD-1-TGE RNA interaction inhibition (C. elegans) | Q17339 | inhibition, % at 5.96 µM | 320,000 tested, 0.44% active | purified GLD-1 + fluorescein TGE RNA, fluorescence polarization;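 active = percent inhibition above a per-plate cutoff, the plate mean of test compounds plus 3 SD, cut at about 30% in these data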;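 also: 0% = DMSO wells with GLD-1 and probe and 100% = wells lacking GLD-1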
MEX-5 binding: C. elegans MEX-5 TCR-2 RNA binding activity; Q9XUB2; MEX-5/FITC-TCR2 RNA binding, fluorescence polarization; hits give low values; activity score (negative = inhibition of binding), % at 10 µM; 300,000 tested, 0.38% active;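 active = inhibition past about -25% in most replicates, and total fluorescence under double the plate's negative control median, limit read from the data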;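 also: 0% = DMSO and -100% = 5 µM competing unlabeled TCR2 RNA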
E coli Lon inh: E. coli protease La inhibition; purified E. coli Lon protease, fluorescence polarization; inhibition, % at 7.94 µM; 360,000 tested, 0.42% active; AID 602123; in the data active = inhibition above about 13%, passing the limit was not always enough;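 also: 0% = enzyme with probe and DMSO and 100% = no enzyme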
MCL1 BIM primary: inhibitors of human MCL1 binding to BIM-BH3 peptide; GST-MCL1 / FITC-Bim-BH3 fluorescence polarization; AID 2057; 320,000 tested, 0.68% active; inhibition, % at 10.9 µM; Q07820;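 active = inhibition above the mean inhibition of all tested compounds plus 3 SD, set per campaign, cut at about 40% in these data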;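 also: 0% = DMSO wells and 100% = unlabeled Bim-BH3 peptide control; higher means more loss of mP so more displacement of Bim peptide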
Target sequence (Q07820 whole entry, looked up): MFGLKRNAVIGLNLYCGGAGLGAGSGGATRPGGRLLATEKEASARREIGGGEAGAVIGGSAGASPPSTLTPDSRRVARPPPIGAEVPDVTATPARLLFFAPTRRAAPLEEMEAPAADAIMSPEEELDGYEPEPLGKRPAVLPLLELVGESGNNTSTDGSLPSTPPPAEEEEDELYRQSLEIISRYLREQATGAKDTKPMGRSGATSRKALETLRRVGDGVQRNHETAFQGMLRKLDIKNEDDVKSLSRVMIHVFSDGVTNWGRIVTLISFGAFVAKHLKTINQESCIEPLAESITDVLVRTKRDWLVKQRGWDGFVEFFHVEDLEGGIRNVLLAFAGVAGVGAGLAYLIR
eLon confirm: confirmation of E. coli Lon protease inhibitors | AID 602230 | shares compounds with E coli Lon inh | 1,400 tested, 31% active | inhibition, % at 7.94 µM | purified E. coli Lon, fluorescence polarization; in the data active = inhibition above about 16%;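 also: 0% = enzyme with probe and DMSO and 100% = no enzyme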
* = called active by the depositor; i = inactive; x = no result given; + = active, no number. The list is not random: actives were taken first. Their share in the collection is about 1.4%.

SMILES | BCLXL inh | GLD-1 RNA inh | MEX-5 binding | E coli Lon inh | MCL1 BIM primary | eLon confirm
O=C(NC(=S)Nc1ccc2c(c1)OCCO2)c1ccccc1F | 6 | -2 | -1 | 36* | 3 | -3
Cc1cc(N)ccc1-n1c(C)ccc1C | 11 | 4 | 1 | -12 | 13 | x
COc1ccc(C=NOCC(=O)OCC(=O)Nc2ccc(OC)cc2)cc1 | x | 2 | x | 50* | x | 21*
O=C(CS(=O)(=O)c1cn(Cc2ccc(Cl)cc2)c2ccccc12)N1CCCCC1 | 30* | 7 | 0 | 17* | 25 | 5
CC(NC(=O)c1ccccc1Cl)C1CC2CCC1C2 (configuration not stated) | 1 | 0 | -1 | 17* | 4 | -4
Oc1ccc(N2Cc3ccccc3C2)cc1 | 10 | 7 | -2 | 37* | -2 | -11
COC(=O)Nc1ccc(S(=O)(=O)Nc2ncccn2)cc1 | 1 | 3 | 0 | 27* | 5 | -78
Cc1ccc2c(c1)c1c(n2CC(O)CN2CCCCCC2)CCCC1 (configuration not stated) | 5 | -2 | -8 | 4 | 6 | x
O=C(Nc1ccc(S(=O)(=O)Nc2ncccn2)cc1)c1ccccc1 | 5 | -3 | 2 | 14 | 6 | x
Brc1ccc(C2Nc3cccc4cccc(c34)N2)cc1 | x | x | x | 4 | x | x
CCCNC(=O)c1nnsc1Sc1ccc(Cl)cc1 | 5 | 2 | 3 | -8 | -1 | x
Cc1ccc(NC(=S)NCc2ccc(Cl)cc2)c(C)c1 | 3 | 0 | 6 | 17* | 13 | -47
COC(=O)CSc1nc(NC(C)(C)C)nc(N(C)C)n1 | 6 | 2 | 2 | 2 | 2 | x
Cn1c(=O)[nH]c(=O)c2c1nc(N1CCNCC1)n2Cc1cccc2ccccc12 | 4 | 10 | 1 | 3 | 10 | x
COc1ccc(C(=O)COC(=O)c2ccccc2C(=O)N(C)c2ccccc2)c(OC)c1 | -1 | -6 | 0 | 40* | 2 | 8
COc1ccc(C(C)=O)cc1CSc1nnc(-c2ccncc2)o1 | 1 | -5 | 3 | 93* | 2 | -22
CCCCn1c(SCC(=O)Nc2cc(C)on2)nnc1-c1ccco1 | 3 | -3 | 1 | 14* | -3 | -3
Cc1nn(-c2ccccc2)c2[nH]c(=O)c(CNc3ccc4c(c3)OCCO4)cc12 | 8 | -4 | -4 | 21* | 3 | 44*
COc1ccc(C(=O)Nc2cc(C(C)=O)c(C)oc2=O)cc1 | 3 | -8 | -2 | -5 | -2 | x
COc1ccc(O)c(C(=O)c2cnn(-c3ccccn3)c2)c1 | 0 | -6 | 2 | 84* | -8 | -13
COc1cccc(-n2c(=O)c3sccc3n(CC(=O)NCC3CCCO3)c2=O)c1 (configuration not stated) | 2 | 7 | 0 | -4 | -2 | x
COc1cccc(-c2nc(-c3ccc(Br)o3)no2)c1 | -8 | -1 | x | -5 | -1 | x
CC(=O)C1=C(O)C(=O)N(CCCn2ccnc2)C1c1ccc(C)cc1 (configuration not stated) | 3 | 2 | -1 | -1 | 0 | x
O=C(c1ccc(Cl)cc1)N1CCC2CC1c1cc(-c3ccccc3)ccc12 (configuration not stated) | x | x | x | 16* | x | 4
CCOC(=O)c1cc(NC(=O)NC2CCCCC2)c(C)nc1C | 4 | 10 | 3 | 0 | 1 | x
SMILES | BCLXL inh | GLD-1 RNA inh | MEX-5 binding | E coli Lon inh | MCL1 BIM primary | eLon confirm
Clc1cccc(C2Nc3cccc4cccc(c34)N2)c1Cl | 2 | 11 | -2 | -1 | 11 | x
O=C1Nc2ccccc2C12OCCS2 (configuration not stated) | -1 | 1 | 0 | x | 6 | x
O=C1C=C(N2CCOCC2)c2cccc3cccc1c23 | x | x | x | 183* | x | 6
O=[N+]([O-])c1ccc(S(=O)(=O)NNC(=S)NCCc2ccccc2)cc1 | -2 | -5 | -4 | -15 | 1 | x
CSc1nnc(C2CCN(CC(=O)Nc3ccccc3N3CCOCC3)CC2)n1C | 1 | 7 | 1 | -2 | -2 | x
Cc1noc(/C=C/N(C)C)c1S(=O)(=O)N1CCCC(C(=O)NC2CCCCC2)C1 (configuration not stated) | -13 | -13 | 4 | -30 | -15 | x
